The subject of test [1] is DLD1. Description: cell viability (CellTiter-Glo) relative to plate median (fraction of plate median); higher = more viable cells. The following applies: 5 µM; treatment time 24 h; reporter: 7TFP. The procedure, abridged: (§1)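 On parallel plates, a Tecan F500 reader recorded either firefly luciferase or CellTiterGlo luminescence. The plates held colorectal cancer cells stably transduced with lentiviral TCF/Wnt firefly luciferase reporters (7TFP or TCF4/Wnt), seeded in 384-well format and treated 24 h later with library compounds at a final 5 µM for 24 h. Per-well signals were normalised to the plate median (webcellHTS2, additive, no log transformation), and two independent replicates were averaged.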
Background: Cellular ATP, detected with luciferase, serves as a proxy for viable cell number.

Test [2] relates to HCT116. The test is described as above. The following applies: 5 µM; treatment time 24 h; reporter: TCF4/Wnt. The essentials:
as §1

Test [3] deals with SW480. The test is described as above. The settings on record: 5 µM; treatment time 24 h; reporter: 7TFP. The essentials: as §1
Test [4] concerns DLD1. The test can be described thus: TCF/Wnt firefly luciferase reporter signal relative to plate median (fraction of plate median); higher = higher Wnt reporter signal. The following applies: 5 µM; treatment time 24 h; reporter: 7TFP. The procedure, abridged: as §1
For orientation: In a reporter assay the amount or activity of a reporter protein is the signal.

Test [5] has as its system SW480. The description is as above. The settings on record: 5 µM; treatment time 24 h; reporter: 7TFP. The procedure, abridged: as §1

Results on 30 compounds are retold here after the supplement of paper PMC6522484.

Molecules are shown by their SMILES. ± gives the standard deviation of the averaged measurements.

For `CCCCOc1cc(C(=O)NCCN(CC)CC)c2ccccc2n1`, the cell viability was found to be 0.973 ± 0.011 in test [1], 0.926 ± 0.1 in test [2] and 0.984 in test [3]. In addition, the “TCF/Wnt firefly luciferase reporter signal” value in test [4] was found to be 0.831 ± 0.05; in test [5], 0.964 ± 0.045.

Consider `Nc1ncnc2c1ncn2[C@@H]1O[C@H](CO)[C@@H](O)[C@H]1O`, for which the cell viability worked out at 1.06 ± 0.014 in test [1], 1.06 ± 0.09 in test [2] and 1.04 ± 0.035 in test [3]. Besides, the “TCF/Wnt firefly luciferase reporter signal” value is 1.07 ± 0.17 in test [4] and 1.15 ± 0.028 in test [5].

For the compound `C/C=C/C/C=C/CCC(=O)[C@H]1O[C@H]1C(N)=O` [Cerulenin], the cell viability in test [1] turned out to be 0.927 ± 0.092; in test [2], 0.951 ± 0.069; in test [3], 0.946 ± 0.018. In addition, the “TCF/Wnt firefly luciferase reporter signal” value in test [4] came out at 1.01 ± 0.11; in test [5] it was 0.993 ± 0.025.

On to `COC(=O)C(O)c1ccccc1` (stereo not given), for which the cell viability was 1.04 ± 0.021 in test [1], 1.11 in test [2] and 1.07 ± 0.035 in test [3]. The “TCF/Wnt firefly luciferase reporter signal” value in test [4] stood at 1.04 ± 0.042; in test [5], 0.876 ± 0.019.

For `CC(=O)O[C@H]1CC[C@@]2(C)[C@H](CC[C@@H]3[C@@H]2CC[C@]2(C)[C@@H]4[C@H](C[C@@H]32)O[C@]2(CC[C@@H](C)CO2)[C@H]4C)C1`, the cell viability in test [1] was 1.01 ± 0.028; in test [2], 0.979 ± 0.1; in test [3], 0.977 ± 0.0014. The figures for the “TCF/Wnt firefly luciferase reporter signal” value in test [4] and in test [5] were 0.836 ± 0.043 and 0.941 ± 0.083, respectively.

On to `Cc1cc(C(C)(C)CC(C)(C)C)ccc1OCCOCC[N+](C)(C)Cc1ccccc1`, for which the cell viability in test [1] worked out at 1.02 ± 0.069; in test [2] it was 0.977 ± 0.076; in test [3] it was 1.08 ± 0.014. For the same compound, the “TCF/Wnt firefly luciferase reporter signal” value in test [4] stood at 0.87 ± 0.061; in test [5], 0.909 ± 0.028.

Turning to `N[C@@H](C(=O)N[C@@H]1C(=O)N2C(C(=O)O)=C(Cl)CS[C@H]12)c1ccccc1`, the cell viability in test [1] turned out to be 0.963 ± 0.029; in test [2] it was 0.955 ± 0.064; in test [3], 0.953 ± 0.028. Further, the “TCF/Wnt firefly luciferase reporter signal” value in test [4] was 0.897 ± 0.079; in test [5] it was 0.742 ± 0.025.

On to `CCCCCCCCCCC[C@@H](C[C@@H]1OC(=O)[C@H]1CCCCCC)OC(=O)[C@H](CC(C)C)NC=O`, for which the cell viability was 0.83 ± 0.15 in test [1], 1.03 ± 0.12 in test [2] and 0.972 ± 0.018 in test [3]. The “TCF/Wnt firefly luciferase reporter signal” value in test [4] came to 1.01 ± 0.13; in test [5], 0.933 ± 0.023.

As for `O=C(O)CCC(=O)Nc1ccc(S(=O)(=O)Nc2nccs2)cc1`, the values for the cell viability in test [1], in test [2] and in test [3] were 0.9765 ± 0.0064, 1.02 ± 0.028 and 1.04 ± 0.035, respectively. In addition, the figures for the “TCF/Wnt firefly luciferase reporter signal” value in test [4] and in test [5] were 0.935 ± 0.12 and 1.03 ± 0.028, respectively.

On to `C[C@@H]1CC(=O)c2c(ccc3c2C(=O)c2cccc(O)c2C3=O)C1` [Ochromycinone (Isoform C, Compound ID 7613)], for which the figures for the cell viability in test [1], in test [2] and in test [3] were 1.02 ± 0.091, 1.08 ± 0.099 and 1.1 ± 0.064, respectively. In addition, the “TCF/Wnt firefly luciferase reporter signal” value in test [4] was found to be 1.09 ± 0.13; in test [5] it was 1.04 ± 0.11.

For `O=c1c(O)c(-c2ccc(O)c(O)c2)oc2cc(O)ccc12`, the cell viability in test [1] is 0.989 ± 0.073; in test [2] it was 0.948 ± 0.028; in test [3] it was 0.969 ± 0.019. In addition, the “TCF/Wnt firefly luciferase reporter signal” value in test [4] is 1.01 ± 0.097; in test [5] it was 0.923 ± 0.11.

Consider `COC(=O)[C@@H]1OC(=O)[C@H]2O[C@@]23[C@@]1(C)CCC1[C@@]2(C)CCC(=O)C(C)(C)C2C[C@@H](OC(C)=O)[C@]13C` (stereo not given in full), for which the cell viability in test [1] was 0.995 ± 0.078; in test [2] it was 1.1 ± 0.085; in test [3] it was 1.01 ± 0.034. Also, the “TCF/Wnt firefly luciferase reporter signal” value in test [4] came to 0.994 ± 0.037; in test [5] it was 0.967 ± 0.038.

In the case of `COc1ccc(-c2oc3cc(OC)c(OC)c(OC)c3c(=O)c2OC)cc1`, the cell viability in test [1] came to 0.978 ± 0.06; in test [2], 0.918 ± 0.06; in test [3] it was 1.02 ± 0.021. The “TCF/Wnt firefly luciferase reporter signal” value was 1.055 ± 0.0071 in test [4] and 0.917 ± 0.087 in test [5].

Take `CC(=O)Oc1c(C)cccc1C(=O)O`: the cell viability in test [1] came out at 0.9705 ± 0.0064; in test [2], 0.966 ± 0.039; in test [3], 1.02 ± 0.063. Moreover, the “TCF/Wnt firefly luciferase reporter signal” value in test [4] is 0.884 ± 0.13; in test [5] it was 0.979 ± 0.087.

`CC(=O)c1oc(C)c2c1C(=O)c1cccc(O)c1C2=O` [Bhimamycin B]: the cell viability was determined as 0.955 ± 0.019 in test [1], 1.01 ± 0.015 in test [2] and 0.9505 ± 0.00071 in test [3]. Also, the “TCF/Wnt firefly luciferase reporter signal” value in test [4] was 1.02 ± 0.035; in test [5], 1.1 ± 0.028.

Turning to `c1ccc2[nH]c(-c3cscn3)nc2c1`, the results for the cell viability in test [1], in test [2] and in test [3] were 1.02 ± 0.021, 1.17 ± 0.035 and 1.02, respectively. The “TCF/Wnt firefly luciferase reporter signal” value in test [4] came out at 1.32 ± 0.16; in test [5], 1.18 ± 0.028.

Turning to `CC(=O)[C@@]1(O)CC[C@H]2[C@@H]3C[C@H](C)C4=CC(=O)C=C[C@]4(C)[C@@]3(F)[C@@H](O)C[C@@]21C`, the cell viability in test [1] was found to be 1.07 ± 0.085; in test [2] it was 1.03; in test [3] it was 0.957 ± 0.044. Further, the results for the “TCF/Wnt firefly luciferase reporter signal” value in test [4] and in test [5] were 0.985 ± 0.079 and 0.99 ± 0.057, respectively.

Regarding `CC(C)c1c(C(=O)Nc2ccccc2)c(-c2ccccc2)c(-c2ccc(F)cc2)n1CC[C@@H](O)C[C@@H](O)CC(=O)O`, the cell viability in test [1] was found to be 0.9915 ± 0.0092; in test [2] it was 1 ± 0.069; in test [3], 1.01 ± 0.076. In addition, the “TCF/Wnt firefly luciferase reporter signal” value in test [4] was determined as 0.966 ± 0.09; in test [5], 0.909 ± 0.013.

`C=CC(C)(O)CCC=C(C)CCC=C(C)C` (mixture of isomers): the cell viability came to 1.09 in test [1], 0.977 ± 0.075 in test [2] and 0.94 ± 0.0028 in test [3]. Also, the “TCF/Wnt firefly luciferase reporter signal” value turned out to be 0.8335 ± 0.00071 in test [4] and 0.851 ± 0.15 in test [5].

On to `C[C@]12CCC(=O)C=C1CC[C@@H]1[C@@H]2C(=O)C[C@@]2(C)[C@H]1CC[C@]2(O)C(=O)CO`, for which the cell viability in test [1] came to 0.888 ± 0.14; in test [2], 1.02 ± 0.12; in test [3], 0.957 ± 0.0057. In addition, the “TCF/Wnt firefly luciferase reporter signal” value in test [4] was 0.914 ± 0.093; in test [5] it was 0.761 ± 0.013.

For the compound `COc1ccnc(C[S+]([O-])c2nc3cc(OC(F)F)ccc3[nH]2)c1OC` (stereo not given), the values for the cell viability in test [1], in test [2] and in test [3] were 0.961 ± 0.0042, 1.03 ± 0.014 and 0.974 ± 0.036, respectively. Besides, the results for the “TCF/Wnt firefly luciferase reporter signal” value in test [4] and in test [5] were 1.06 ± 0.05 and 1.05 ± 0.071, respectively.

As for `C1CNCCN1`, the cell viability in test [1] was found to be 1.004 ± 0.0092; in test [2], 0.96 ± 0.071; in test [3], 0.987 ± 0.018. In addition, the entries for the “TCF/Wnt firefly luciferase reporter signal” value in test [4] and in test [5] were 1.25 ± 0.021 and 1.05 ± 0.042, respectively.

As to `NC(=O)c1ncn([C@@H]2O[C@H](CO)[C@@H](O)[C@H]2O)n1`, the figures for the cell viability in test [1], in test [2] and in test [3] were 1.12 ± 0.035, 1.04 ± 0.064 and 1.01 ± 0.021, respectively. The figures for the “TCF/Wnt firefly luciferase reporter signal” value in test [4] and in test [5] were 1.22 ± 0.23 and 0.986 ± 0.09, respectively.

Regarding `O=C(Oc1ccccc1C(=O)O)c1ccccc1O`, the cell viability in test [1] amounted to 1.02 ± 0.014; in test [2], 0.961 ± 0.054; in test [3], 1.03 ± 0.014. Besides, the entries for the “TCF/Wnt firefly luciferase reporter signal” value in test [4] and in test [5] were 1.06 ± 0.14 and 1.02 ± 0.18, respectively.

Regarding `O=CN(O)CCCC(NC(=O)C(CO)NC(=O)C1COC(c2ccccc2O)=N1)C(=O)NCCC(=O)NC1CCCN(O)C1=O` (stereo not given) [Oxachelin], the cell viability was 0.9715 ± 0.0092 in test [1], 1.07 ± 0.16 in test [2] and 1.03 ± 0.059 in test [3]. Also, the entries for the “TCF/Wnt firefly luciferase reporter signal” value in test [4] and in test [5] were 1.11 ± 0.021 and 1.03 ± 0.085, respectively.

As for `CC1(C)C=Cc2cc3ccc(=O)oc3cc2O1`, the figures for the cell viability in test [1], in test [2] and in test [3] were 0.979 ± 0.087, 1 ± 0.043 and 1.04 ± 0.042, respectively. Moreover, the “TCF/Wnt firefly luciferase reporter signal” value is 1.21 ± 0.13 in test [4] and 1.165 ± 0.0071 in test [5].

Regarding `CC(C)=CCc1c(O)cc(C)oc1=O`, the cell viability came out at 1.05 ± 0.17 in test [1], 1.07 ± 0.12 in test [2] and 1.055 ± 0.0071 in test [3]. For the same compound, the entries for the “TCF/Wnt firefly luciferase reporter signal” value in test [4] and in test [5] were 1.06 ± 0.1 and 1.03 ± 0.071, respectively.

`COc1ccc2cc3[n+](cc2c1OC)CCc1cc2c(cc1-3)OCO2`: the cell viability turned out to be 1.04 ± 0.021 in test [1], 0.984 ± 0.011 in test [2] and 1.02 ± 0.091 in test [3]. Also, the “TCF/Wnt firefly luciferase reporter signal” value was 1.1 ± 0.085 in test [4] and 0.954 ± 0.053 in test [5].

`CC(=O)OCC(CCn1cnc2cnc(N)nc21)COC(C)=O`: the cell viability in test [1] is 0.9935 ± 0.0021; in test [2] it was 0.97 ± 0.04; in test [3], 0.9805 ± 0.0092. For the same compound, the “TCF/Wnt firefly luciferase reporter signal” value was 0.984 ± 0.052 in test [4] and 1.025 ± 0.0071 in test [5].

On to `O=C1O[C@H]([C@@H](O)CO)C(O)=C1O`, for which the cell viability is 0.983 ± 0.024 in test [1], 1.02 ± 0.12 in test [2] and 1.01 ± 0.035 in test [3]. For the same compound, the “TCF/Wnt firefly luciferase reporter signal” value in test [4] worked out at 0.87 ± 0.069; in test [5] it was 0.969 ± 0.073.
